The source of these data is PubChem BioAssay (Tox21).

Unmarked numbers belong to inactive results. Records with an inconclusive call do not appear. Calls of active or inactive are those of the source. Unless noted, calls come from the whole dose curve.

Test [1] is described as follows: Nuclear factor erythroid 2-related factor 2/antioxidant responsive element (Nrf2/ARE) small molecule agonists: qHTS cell viability counter screen in human keratinocytes (AID 1919968; active = well fitted curve in the direction sought with a large enough effect in the repeat runs; an effect the other way counts as inactive or inconclusive; note: nearly all actives have a fitted effect of over 55% in size; note: potency is the fitted concentration of half-maximal effect). The method, boiled down: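 In human HaCaT keratinocytes stably expressing an ARE-driven luciferase, compound exposure lasted 23 h at 37 C under 5% CO2. Viable cells are quantified with a protease-based fluorogenic reagent (CellTiter-Fluor) read 1 h after addition.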

The target of test [2] is Gonadotropin-releasing hormone receptor (Homo sapiens) (UniProt P30968). Nature of the test: Human gonadotropin-releasing hormone receptor (GnRHR) small molecule agonists, calcium flux assay in GnRHR-HEK293 cells (AID 1920063). Note: nearly all actives have a fitted effect of over 35% in size. The method, boiled down: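 Intracellular calcium rise is the read-out: engineered human GnRHR HEK293 cells, dye-loaded, are exposed to DMSO-dissolved compounds and fluorescence at Ex/Em 480/540 is tracked for 3 min.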
Chain of Gonadotropin-releasing hormone receptor (Homo sapiens) (P30968 whole entry, looked up): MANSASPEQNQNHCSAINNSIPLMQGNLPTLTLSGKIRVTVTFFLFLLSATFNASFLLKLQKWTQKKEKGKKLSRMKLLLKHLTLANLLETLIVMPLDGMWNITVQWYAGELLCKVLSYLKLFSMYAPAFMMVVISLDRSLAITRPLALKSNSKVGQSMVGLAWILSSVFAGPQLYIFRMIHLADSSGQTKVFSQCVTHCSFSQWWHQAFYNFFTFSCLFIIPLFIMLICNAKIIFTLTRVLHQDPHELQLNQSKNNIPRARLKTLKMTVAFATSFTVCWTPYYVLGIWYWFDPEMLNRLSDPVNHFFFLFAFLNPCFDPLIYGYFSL
Background: A change in cytosolic calcium serves as a functional read-out for many receptors and channels.

The target of test [3] is KiSS-1 receptor (Homo sapiens) (UniProt Q969F8). Description: Human kisspeptin (KISS1R) small molecule agonists, calcium flux assay in KISS1R-HEK293 cells (AID 1920064; active = well fitted curve in the direction sought with a large enough effect in the repeat runs; an effect the other way counts as inactive or inconclusive). The method, boiled down:
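Concentration-response testing used 15 concentrations in triplicate on human KISS1R-expressing HEK293 cells. Calcium-dependent fluorescence (Ex/Em 480/540) was followed kinetically for 3 min after compound transfer.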

Test [4] can be described thus: G protein-coupled receptor (GPCR) small molecule agonists, calcium flux assay: HEK293 wild type cell line counter screen (AID 1920065). In short, it runs like this:
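Fluorescence intensity signals activation. After overnight (18 h) culture and a 1 h calcium dye load at 37 C, compounds are added by pin tool and the plate read at 480/540 nm for 3 min in 1 s steps.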

Test [5] is described as follows: p53 small molecule agonists, cell-based qHTS assay with human liver microsomes (AID 1963577). In short, it runs like this:
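Fluorescence of the beta-lactamase reporter in p53RE-bla cells, detected with LiveBLAzer substrate (2 h, room temperature, dark), served as the read-out after 16 h compound exposure at 37 C with human liver microsomes and NADPH, each 0.5 mg/mL final.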

A short description of test [6]: p53 small molecule agonists, cell-based qHTS assay with human liver microsomes: qHTS cell viability counter screen (AID 1963579). Note: nearly all actives have a fitted effect of over 45% in size. Note: potency is the fitted concentration of half-maximal effect. The method, boiled down: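 Cytotoxicity counter screen: p53RE-bla, 4,000 cells/well; 5 h settle, 37 C/5% CO2; cpd + HLM 0.5 mg/mL + NADPH 0.5 mg/mL (final); 16 h, 37 C; CellTiter-Glo, 30 min RT, luminescence.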
Background: qHTS replaces the single test concentration by a dilution series.

A short description of test [7]: p53 small molecule agonists, cell-based qHTS assay with rat liver microsomes: qHTS cell viability counter screen (AID 1963580). Note: nearly all actives have a fitted effect of over 45% in size. Note: potency is the fitted concentration of half-maximal effect. In short, it runs like this:
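Rat liver microsome (0.5 mg/mL final) and NADPH (0.5 mg/mL final) co-incubation with compounds for 16 h at 37 C on HCT-116 p53RE-bla cells; cytotoxicity taken from intracellular ATP luminescence.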

Test [8] in a line: p53 small molecule agonists, cell-based qHTS assay: qHTS cell viability counter screen (AID 1963581). Note: nearly all actives have a fitted effect of over 45% in size. Note: potency is the fitted concentration of half-maximal effect. In short, it runs like this: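 Luminescence from CellTiter-Glo, reflecting ATP content, serves as the cytotoxicity measure; it is taken after the 2 h reporter substrate step in HCT-116 p53RE-bla cells dosed for 16 h at 37 C.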
Test [9] in a line: p53 small molecule agonists, cell-based qHTS assay (AID 1963582; active = well fitted activation curve with a large enough effect in the signal ratio in the repeat runs, not every such curve was filed as active; the % refers to the signal ratio). The method, boiled down: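 After plating, p53RE-bla cells sat 5 h in the incubator; compounds or DMSO vehicle were pinned in; a 16 h incubation at 37 C followed; FRET substrate was added and, 2 h later at RT, fluorescence was measured.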
Test [10] addresses Muscarinic acetylcholine receptor M1 (Homo sapiens) (UniProt P11229). Description: Cholinergic receptor muscarinic 1 (CHRM1) small molecule agonists, cell-based qHTS assay (AID 1963589). Note: nearly all actives have a fitted effect of over 35% in size. In short, it runs like this: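 Fluorescent calcium dye reports M1 activation in stably transfected CHO cells. Compounds, 15 concentrations, added after 1 h dye loading at 37 C; kinetic reading at 1 sec intervals.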

The nature of test [11]: cAMP Responsive Elements (CRE) small molecule agonists, cell-based qHTS assay (AID 1963590). The method, boiled down: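 Compound exposure lasted 3 h at 37 C/5% CO2 in CRE-bla HEK 293T cells grown in assay medium with 10% dialyzed FBS and 25 mM HEPES. Reporter signal came from LiveBLAzer B/G FRET substrate, 2 h, room temperature.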
The nature of test [12]: cAMP Responsive Elements (CRE) small molecule antagonists, cell-based qHTS assay (AID 1963591; active = well fitted inhibition curve with a large enough effect in the signal ratio in the repeat runs, not every such curve was filed as active; the % refers to the signal ratio; note: potency is the fitted concentration of half-maximal effect). In short, it runs like this:
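Stimulation used NKH477 at a final 0.25 uM for 3 h in compound-treated CRE-bla HEK293T cells, seeded 18 h beforehand. Reporter activity was measured with LiveBLAzer B/G FRET substrate after 2 h at room temperature.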

Test [13] deals with Beta-2 adrenergic receptor (Homo sapiens) (UniProt P07550). Nature of the test: Adrenergic beta2 receptor (ADRB2) small molecule antagonists, cell-based qHTS assay (AID 1963592). Note: series mostly up to about 92 µM; nearly all actives have a fitted effect of over 50% in size. In short, it runs like this:
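Assay format: CHO-ADRB2 cells, 18-20hr seeding at 37C/5% CO2, then compound plus 1nM isoproterenol agonist mix for 0.5hr RT. Homogeneous time-resolved fluorescence cAMP detection after 1hr, expressed as 665/615 nm ratio.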

Test [14] has the same target. Nature of the test: Adrenergic beta2 receptor (ADRB2) small molecule agonists, cell-based qHTS assay (AID 1963593).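 Note: CHO cells stably overexpressing human ADRB2.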 The method, boiled down: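 CHO cells stably over-expressing ADRB2 were plated overnight at 37C, then dosed with compounds plus a stimulation mix containing 100uM IBMX and 25uM Ro-20-1724 for 0.5hr at room temperature. cAMP was measured by HTRF competition, 1hr.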

In test [15] the target is D(2) dopamine receptor (Homo sapiens) (UniProt P14416). Nature of the test: Dopamine D2 receptor (DRD2) small molecule agonists, cell-based qHTS assay (AID 1963594). Note: nearly all actives have a fitted effect of over 35% in size. In short, it runs like this:
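cAMP accumulation in DRD2-HEK293 cells measured by HTRF after 1 h detection; compounds added 10 min before NKH477 (200nM […]) forskolin-analogue stimulation, 30 min at room temperature, with Ro20-1724 present at 0.1 mM final.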

Test [16] shares this target. Description: Dopamine D2 receptor (DRD2) small molecule antagonists, cell-based qHTS assay (AID 1963595; active = well fitted inhibition curve with a large enough effect in the signal ratio in the repeat runs, with a control signal flat; the % refers to the signal ratio). In short, it runs like this: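 Stable D2 receptor HEK293 line, 24 h after seeding. Compound preincubated 10 min, then quinpirole (12 nM) with forskolin analogue NKH477 (200 nM), 30 min, room temperature. Detection by time-resolved FRET of cAMP.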
For test [17], the target named is 5-hydroxytryptamine receptor 2A (Homo sapiens) (UniProt P28223). Nature of the test: 5-hydroxytryptamine receptor 2A (HTR2A) small molecule antagonists, cell-based qHTS assay (AID 1963586). Note: nearly all actives have a fitted effect of over 45% in size. In short, it runs like this: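 CHO cells stably expressing human HTR2A were plated for 18 h at 37 C, then loaded with calcium dye for 1 h. Compounds were preincubated 5 min at room temperature before DOI (4 nM solution) was added. Kinetic fluorescence was read for 3 min.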
Chain of 5-hydroxytryptamine receptor 2A (Homo sapiens) (P28223 whole entry, looked up): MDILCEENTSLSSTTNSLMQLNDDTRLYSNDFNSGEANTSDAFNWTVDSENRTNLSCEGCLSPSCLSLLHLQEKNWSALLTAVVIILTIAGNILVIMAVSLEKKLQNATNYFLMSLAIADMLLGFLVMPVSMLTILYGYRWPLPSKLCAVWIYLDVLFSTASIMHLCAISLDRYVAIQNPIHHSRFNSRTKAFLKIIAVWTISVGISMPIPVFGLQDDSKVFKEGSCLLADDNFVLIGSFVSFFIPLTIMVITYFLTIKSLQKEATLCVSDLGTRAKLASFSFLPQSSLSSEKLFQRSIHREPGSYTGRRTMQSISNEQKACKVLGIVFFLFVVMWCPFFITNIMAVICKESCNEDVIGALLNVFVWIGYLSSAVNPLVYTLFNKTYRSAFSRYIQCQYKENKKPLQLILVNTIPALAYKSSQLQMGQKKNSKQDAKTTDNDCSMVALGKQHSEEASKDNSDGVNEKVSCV

The target of test [18] is Muscarinic acetylcholine receptor M1 (Homo sapiens) (UniProt P11229). Nature of the test: Cholinergic receptor muscarinic 1 (CHRM1) small molecule antagonists, cell-based qHTS assay (AID 1963588). Note: nearly all actives have a fitted effect of over 40% in size. Note: potency is the fitted concentration of half-maximal effect. The method, boiled down: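 Compounds were tested at 15 concentrations in three independent runs. Dye-loaded CHRM1-CHO cells were exposed 5 min at room temperature before stimulation by acetylcholine added at 50nM. Intracellular calcium was read kinetically on FDSS for 3 min.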
Chain of Muscarinic acetylcholine receptor M1 (Homo sapiens) (P11229 whole entry, looked up): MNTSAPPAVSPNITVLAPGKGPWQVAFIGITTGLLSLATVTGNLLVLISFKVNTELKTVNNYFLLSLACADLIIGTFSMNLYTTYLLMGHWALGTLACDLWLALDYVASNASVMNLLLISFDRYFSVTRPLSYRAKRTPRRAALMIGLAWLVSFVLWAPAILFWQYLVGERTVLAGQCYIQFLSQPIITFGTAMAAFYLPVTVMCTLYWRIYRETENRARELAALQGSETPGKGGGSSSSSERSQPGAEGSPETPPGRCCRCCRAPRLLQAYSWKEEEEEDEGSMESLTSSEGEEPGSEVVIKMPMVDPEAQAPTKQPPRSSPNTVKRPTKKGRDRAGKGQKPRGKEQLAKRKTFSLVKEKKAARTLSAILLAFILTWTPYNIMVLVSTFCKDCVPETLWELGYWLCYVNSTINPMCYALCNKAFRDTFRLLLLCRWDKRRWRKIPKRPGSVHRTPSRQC

In test [19] the target is 5-hydroxytryptamine receptor 2A (Homo sapiens) (UniProt P28223). Description: 5-hydroxytryptamine receptor 2A (HTR2A) small molecule agonists, cell-based qHTS assay (AID 1963587). Note: nearly all actives have a fitted effect of over 30% in size. In short, it runs like this:
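Kinetic calcium-flux fluorescence (2 min, 1 sec intervals) after compound addition in agonist mode. HTR2A-CHO cells were cultured 18 h, then dye-loaded 1 h at 37 C.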

Test [20] in a line: p53 small molecule agonists, cell-based qHTS assay with rat liver microsomes (AID 1963578). In short, it runs like this:
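Cells carrying a p53 response element–beta-lactamase reporter were plated and rested 5 h, then dosed with compound in DMSO plus rat liver microsomes and NADPH, each at 0.5 mg/mL final. After 16 h at 37 C, LiveBLAzer substrate was added for 2 h.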
% is set by controls: 0 for no effect and ±100 for the full control effect.

Chain of D(2) dopamine receptor (Homo sapiens) (P14416 whole entry, looked up): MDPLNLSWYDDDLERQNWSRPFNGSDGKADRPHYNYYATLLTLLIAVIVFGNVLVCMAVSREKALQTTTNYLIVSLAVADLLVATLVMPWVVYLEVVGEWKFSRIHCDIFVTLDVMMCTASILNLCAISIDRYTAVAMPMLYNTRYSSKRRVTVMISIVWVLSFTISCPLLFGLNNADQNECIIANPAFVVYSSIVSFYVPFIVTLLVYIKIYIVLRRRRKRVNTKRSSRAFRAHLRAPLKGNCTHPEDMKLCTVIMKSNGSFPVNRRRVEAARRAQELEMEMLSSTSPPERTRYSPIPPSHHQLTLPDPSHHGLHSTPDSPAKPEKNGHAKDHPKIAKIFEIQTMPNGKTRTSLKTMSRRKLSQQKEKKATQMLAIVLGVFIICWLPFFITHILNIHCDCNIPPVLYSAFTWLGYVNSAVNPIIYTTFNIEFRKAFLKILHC
Chain of Beta-2 adrenergic receptor (Homo sapiens) (P07550 whole entry, looked up): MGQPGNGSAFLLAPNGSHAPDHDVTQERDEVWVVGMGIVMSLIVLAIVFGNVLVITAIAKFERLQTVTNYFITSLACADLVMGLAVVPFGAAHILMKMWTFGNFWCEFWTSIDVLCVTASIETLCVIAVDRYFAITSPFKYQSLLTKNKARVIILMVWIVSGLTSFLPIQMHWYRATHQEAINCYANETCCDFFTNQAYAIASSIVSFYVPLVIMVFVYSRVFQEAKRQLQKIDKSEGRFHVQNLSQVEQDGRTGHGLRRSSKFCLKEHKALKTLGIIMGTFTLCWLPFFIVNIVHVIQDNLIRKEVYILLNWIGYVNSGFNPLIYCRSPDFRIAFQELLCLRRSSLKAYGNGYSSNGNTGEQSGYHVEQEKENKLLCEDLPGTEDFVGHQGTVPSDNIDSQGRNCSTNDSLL
Chain of KiSS-1 receptor (Homo sapiens) (Q969F8 whole entry, looked up): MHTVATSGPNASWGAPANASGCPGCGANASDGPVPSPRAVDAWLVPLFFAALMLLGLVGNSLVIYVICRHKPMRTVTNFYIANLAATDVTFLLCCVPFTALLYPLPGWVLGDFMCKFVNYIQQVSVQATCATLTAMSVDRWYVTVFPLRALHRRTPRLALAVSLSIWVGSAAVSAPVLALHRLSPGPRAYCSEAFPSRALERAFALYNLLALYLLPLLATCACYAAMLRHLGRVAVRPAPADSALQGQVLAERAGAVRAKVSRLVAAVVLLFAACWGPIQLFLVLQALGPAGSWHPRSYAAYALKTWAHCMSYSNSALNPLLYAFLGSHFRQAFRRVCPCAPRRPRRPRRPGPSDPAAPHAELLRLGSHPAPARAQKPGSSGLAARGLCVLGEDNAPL

Take `CCOCN(C(=O)CS(=O)(=O)O)c1c(C)cccc1CC`: the Potency entry in test [1], in test [2], in [3], in test [4], in test [5] and in test [6] was “inactive” throughout. Further, the Potency result in [7], in test [8], in [9], in test [10], in test [11] and in test [12] was “inactive” each time. Further, the Potency result in test [13], in [14], in test [15] and in test [16] was “inactive” in each case.

With `CCC(C)Nc1ccc(NC(C)CC)cc1` (configuration not stated), the Potency in test [1] was 3.93 µM (active); in [6], 2.08 µM (active); in [7], 4.66 µM (active); in test [8], 10.4 µM (active); in [18], 9.6 µM (active). For the same compound, the Potency result in test [2], in test [3], in test [4], in [5], in test [9] and in [17] was “inactive” throughout. In test [10], the Potency entry is “inactive”.

As for `C=C/C=C/C=C/CCCCC`, the activity change, negative = cytotoxicity is 4.28% [at 19 µM] in test [1], 1.88% [at 13.5 µM] in test [6], -6.94% [at 13.5 µM] in test [7] and -4.28% [at 13.5 µM] in test [8]. Moreover, the activity change in [2] is 0.656% [at 11.8 µM, stronger effect = higher value]. Besides, the activation in [3] is 1.28% [at 15.8 µM]; in test [4], 0.367% [at 11.8 µM]; in [5], -4.49% [at 13.5 µM]; in test [9] it was -3.72% [at 13.5 µM]; in test [10], 0.27% [at 15.8 µM]; in [11], 0.016% [at 19 µM]. For the same compound, the activation in test [15] is -0.0392% [at 19 µM]. The activity, negative = inhibition is -10.4% [at 12.7 µM] in test [17] and 25.8% [at 12.6 µM] in [18]. The activity change, negative = inhibition in test [12] was 0.0574% [at 18.9 µM]; in [16] it was -7.54% [at 18.9 µM].

For `CC(CN)CCCN` (configuration not stated), the Potency entry in test [1], in test [2], in [3], in [4], in test [5] and in [6] was “inactive” each time. The Potency result in [7], in [9], in test [17], in [19], in test [18] and in [10] was “inactive” each time. The Potency result in test [11], in test [12], in [13], in test [15] and in test [16] was “inactive” in each case.

For the compound `Oc1ccc(C2(c3ccc(O)c(C4CCCCC4)c3)CCCCC2)cc1C1CCCCC1`, the Potency was 12.2 µM (active) in [1], 20.4 µM (active) in test [6] and 21.7 µM (active) in test [12]. The Potency entry in test [2], in test [3], in test [4], in test [5], in test [7] and in test [17] was “inactive” in each case. In addition, the Potency entry in test [19], in test [18], in [10], in test [13] and in test [15] was “inactive” in each case.

As to `CCC(=O)Oc1ccc(/C(CC)=C(\CC)c2ccc(OC(=O)CC)cc2)cc1`, the Potency result in [1], in test [2], in test [3], in test [4], in test [5] and in test [20] was “inactive” each time. Besides, the Potency entry in test [8], in test [19], in [18], in [11], in test [12] and in test [13] was “inactive” throughout. Besides, the Potency entry in [15] and in test [16] was “inactive” each time.

With `CCC(C)(CN(C)C)OC(=O)c1ccccc1` (configuration not stated), the Potency result in test [1], in test [2], in [3], in test [4], in [20] and in test [6] was “inactive” throughout. The Potency entry in test [7], in test [8], in test [9], in [17], in test [19] and in [18] was “inactive” in each case. Further, the Potency entry in test [10], in [11], in test [13], in test [14], in test [15] and in test [16] was “inactive” throughout.
